Bioassay records: PubChem, several laboratories
Shown are actives, neighbours in structure and some others; about 1.3% of the full set was active somewhere.
Keap1 Nrf2 FP – disrupts human Keap1 binding to Nrf2 peptide. Q14145. Keap1 Kelch-Nrf2 peptide fluorescence polarization, 1536-well. inhibition, % at 9.4 µM. 340,000 tested, 0.15% active. AID 504523; in the data active = inhibition above about 12%; inconclusive = no clear call, values can overlap the other calls; inactive = below about 7.3%;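 note: human Keap1 Kelch domain with fluorescein labeled Nrf2 9mer peptide probe; 0% = neutral control wells and 100% = peptide positive control; higher means more block of Keap1 binding to Nrf2 peptide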
Target sequence (Q14145 whole entry, looked up, the tested form may be a part): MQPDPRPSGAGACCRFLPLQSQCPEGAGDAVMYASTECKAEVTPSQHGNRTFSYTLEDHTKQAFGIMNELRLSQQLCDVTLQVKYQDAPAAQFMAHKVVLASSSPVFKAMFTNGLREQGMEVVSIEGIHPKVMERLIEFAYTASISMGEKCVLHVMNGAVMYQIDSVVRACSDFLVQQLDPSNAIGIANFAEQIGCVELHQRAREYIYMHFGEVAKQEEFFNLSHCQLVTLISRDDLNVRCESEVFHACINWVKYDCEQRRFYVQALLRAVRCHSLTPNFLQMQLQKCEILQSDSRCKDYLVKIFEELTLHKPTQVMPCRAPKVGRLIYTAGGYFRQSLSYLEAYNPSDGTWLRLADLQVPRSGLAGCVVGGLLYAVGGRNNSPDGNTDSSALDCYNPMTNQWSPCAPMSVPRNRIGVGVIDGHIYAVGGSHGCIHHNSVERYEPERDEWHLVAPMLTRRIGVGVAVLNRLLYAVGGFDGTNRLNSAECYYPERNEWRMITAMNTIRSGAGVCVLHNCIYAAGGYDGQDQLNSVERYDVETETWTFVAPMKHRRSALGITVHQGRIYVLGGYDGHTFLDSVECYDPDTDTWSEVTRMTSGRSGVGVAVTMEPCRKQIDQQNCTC
CRFR2-BP antag – CRF-BP/CRF-R2 complex antagonism; HEK293 CRF-R2/CRF-BP, CRF-induced calcium fluorescence; 350,000 tested, 0.59% active; inhibition, % at 11.8 µM;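 active = inhibition of the ligand-induced calcium signal above about 50% at the single tested concentration, limit read from the data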
LANA DNA inh – KSHV C-LANA DNA binding inhibition; MBP-C-LANA/FAM-LBS DNA binding, fluorescence polarization; 340,000 tested, 0.078% active; inhibition, % at 9 µM;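 active = highest replicate inhibition at or above 60% at 9 µM, even if other replicates fall short; inactive = all replicates below 60% inhibition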;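 note: 0% = neutral control wells and 100% = 4 µM acridine orange control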
CRFR2-BP ag – CRF-BP/CRF-R2 complex agonism; HEK293 CRF-R2/CRF-BP, calcium dye fluorescence (FLIPR); percent of saturating CRF peptide response; activation, % at 13.2 µM; 350,000 tested, 0.46% active; AID 588473;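 active = activation of at least 50%, plus an integration ratio under a set limit after plate pattern correction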;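 note: plate controls were neutral control wells without compound for no effect and CRF at EC100 for full effect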
cardiac RTF act – cardiac RTF calcium sensitization; P19429+P45379; 340,000 tested, 0.24% active; IANBD-labeled TnC RTF fluorescence at EC20 calcium; 0% EC20 calcium, 100% full calcium; activation, % at 7.2 µM; AID 493008;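 active = activation above the mean over all tested compounds plus 3 SD, cut at about 30% in these data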;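 note: rise in fluorescence read as greater calcium sensitivity of cardiac thin filaments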
RTF Ca sens inh – cardiac RTF calcium desensitization; inhibition, % at 7.15 µM; 340,000 tested, 0.12% active; IANBD-labeled cardiac RTF, Ca2+ fluorescence;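 active = inhibition above the mean inhibition of all tested compounds plus 3 SD, cut at about 17% in these data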;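 note: assay run at fixed EC70 calcium of 1.6 mM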
The depositor's hits bear a star; ? = inconclusive; · = no result shown.

SMILES	Keap1 Nrf2 FP	CRFR2-BP antag	LANA DNA inh	CRFR2-BP ag	cardiac RTF act	RTF Ca sens inh
CCN(CC)c1ccc(/C=c2/sc3nnc(-c4ccccc4C)n3c2=O)cc1	-3	-194	-1	133*	43*	-19
Cc1cccc(NC(=S)N2CCN(C(=O)c3ccco3)CC2)c1	0	0	-1	1	5	1
CSc1ccccc1OCc1cc(C(=O)NCc2ccc(C)s2)no1	-2	39	0	5	1	2
CCOCCCNc1nc2c(C)cccn2c(=O)c1/C=C1\SC(=S)N(C(C)CC)C1=O (centres undefined)	-22	-77	-2	109*	29	-33
O=C1C2CCCN2C(=S)N1c1ccc(Cl)cc1 (centres undefined)	-6	-4	1	2	1	1
N#C/C(=C/c1ccc(N2CCCCC2)o1)c1cccc(F)c1	-3	3	0	5	14	-9
CCNc1nc(NCC)n2c(SCC(=O)Nc3ccc(CC)cc3)nnc2n1	0	3	0	-1	-5	-4
CC(=O)NCC(=O)NC1CCCc2c1cnn2-c1ccc(C(C)(C)C)cc1 (centres undefined)	-1	-5	-1	-3	12	-16
CN1CCC(N(CCc2ccccc2)C(=O)CCC(=O)O)CC1	-3	-3	-4	3	35*	-8
CC(C)CN(C(=O)COC(=O)/C=C/c1ccc(Cl)c(Cl)c1)c1c(N)n(Cc2ccccc2)c(=O)[nH]c1=O	·	10	·	4	-1	-6
O=C(CCSCc1ccc(Cl)cc1)NCc1cccs1	0	2	1	-1	-3	18*
COc1ccc(/C=C(\C)c2nc(C)c(-c3ccccc3)c(=O)[nH]2)cc1	1	-11	1	3	1	4
O=C(O)C(c1ccccc1)N1C(=O)/C(=C\c2ccc(-c3ccccc3Cl)o2)SC1=S (centres undefined)	1	-104	0	91*	2	-2
CC(=O)Nc1ccc(NC(=O)C(C)OC(=O)/C(C#N)=C/c2ccc(N(C)C)cc2)cc1 (centres undefined)	-2	-43	6	39	80*	-118
FC(F)(F)c1cc(C(F)(F)F)c2ccc(N3CCOCC3)nc2n1	0	-11	1	0	10	-7
CC(=O)c1ccc(OC(=O)c2ccc(-n3nc(C)cc3C)cc2)cc1	-2	19	0	-2	-4	-10
COc1ccc(-c2nnc(-c3cc4ccccc4oc3=O)o2)cc1	1	26	2	-1	5	-1
CCOC(=S)SCc1cn2ccc(C)cc2n1	1	3	-2	1	5	-13
O=C(O)CCCN1C(=O)/C(=C\c2ccco2)SC1=S	3	16	43	-1	1	12
Cc1ccc(NS(=O)(=O)c2cccc(C(=O)O)c2)cc1S(=O)(=O)N1CCOCC1	2	3	-1	0	0	-5
COc1cccc(-n2nnnc2SCC(=O)NCc2ccc3c(c2)OCO3)c1	-10	24	1	0	9	-4
COc1ccc(/C=C2/SC(=S)N(Cc3ccccc3)C2=O)cc1O	1	-6	0	-1	2	7
Nc1c(C(=O)c2ccccc2)sc2nsc(SCCN3CCOCC3)c12	·	-92	·	69*	·	·
Cc1ccc(S(=O)(=O)N(C)CC(=O)NCCCc2ccccc2)cc1	-4	-46	1	61*	7	-5
O=C(NNC(=S)Nc1ccc(Cl)c(Cl)c1)c1ccccn1	-4	-1	-2	-2	-3	7
SMILES	Keap1 Nrf2 FP	CRFR2-BP antag	LANA DNA inh	CRFR2-BP ag	cardiac RTF act	RTF Ca sens inh
COc1ccc(N2CCN(CCNS(=O)(=O)c3cccc4nsnc34)CC2)cc1	-2	2	0	0	10	-5
CCOc1ccc(/C=C(\C#N)C(=O)NC2CC2)c(OCC)c1	-2	80*	0	-6	8	-5
O=C(Nc1ccccc1)c1ccc(NCCc2ccccc2)c([N+](=O)[O-])c1	4	16	-2	-2	96*	-5
O=C(C1=NN(c2ccccc2)C2C(=O)N(c3cccc(Cl)c3)C(=O)C12)c1ccccc1 (centres undefined)	?	-137	61*	116*	47*	-27
CCCCCCc1cc2cc(C(=O)Nc3ccccc3OC)c(=O)oc2cc1O	-6	-1	-1	102*	-4	4
CCCN1C(=O)c2cccc3c(N4CCCCC4)ccc(c23)C1=O	-4	-241	3	206*	75*	-72
O=C(CCc1nc2ccccc2c(=O)[nH]1)NNC(=O)COc1ccccc1Cl	-4	0	0	-1	-3	9
CCCC(=O)Nc1c(C(=O)OCC)[nH]c2ccccc12	-1	4	-1	2	-1	-6
O=C(Nc1ccccc1C(=O)N1CCOCC1)c1ccncc1	-1	102*	-1	-5	-3	-6
CCn1cc(C(=O)OCC(=O)c2cc(C)n(-c3ccc(OC(F)F)cc3)c2C)c(=O)c2ccc(C)nc21	-3	60*	1	-2	9	0
C/C(=N\Nc1cc(C)nc(-c2ccccc2)n1)c1cccc([N+](=O)[O-])c1	-2	119*	-1	6	-1	0
Cc1c(NC(=S)NC(=O)c2sc3ccccc3c2Cl)cccc1C(=O)O	-5	23	-1	0	-2	-17
CC1CCN(S(=O)(=O)c2nnc(NC(=O)c3cccc(Cl)c3)s2)CC1	-5	60*	-1	13	-2	1
CC(C)c1cc(=O)oc2c3c4c(cc12)CCCN4CCC3	-1	-3	8	8	7	-18
N#C/C(=N\Nc1cccc([N+](=O)[O-])c1)C(=O)c1ccc(Br)cc1	-3	52*	1	22	-8	-6
CC(=O)Nc1ccc(N=Cc2c(O)c(C(=O)Nc3ccccc3)cc3ccccc23)cc1	·	-88	·	115*	·	·
CCNc1nc(NCC)n2c(SCc3ccc(F)cc3)nnc2n1	1	51*	0	0	7	-13
Cc1ccc(NC(=O)CN(C)C(=O)CCCN2C(=O)c3ccccc3C2=O)cc1	-4	-12	-3	-5	10	-2
CC1(C)C2CC=C(/C=N/NC(=O)c3ccccc3O)C1C2 (centres undefined)	-4	59*	1	47	1	-7
O=c1nc2s/c(=C\c3ccco3)c(=O)n2nc1Cc1ccc(F)cc1	4	-4	0	-1	-4	-9
